HT1080-NT tox = kills 2HG-producing HT-1080-NT fibrosarcoma cells; HT-1080-NT fibrosarcoma viability, CellTiter-Glo ATP luminescence, 48 h; Potency, µM (top dose mostly 46.1 µM), usual class: cytotoxic; hit rate 1.6% among 360,000;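 further: NT is the 2HG producing partner of a matched IDH1 knockdown line; nearly all actives have a fitted effect of over 55% in size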
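Luminescent CellTiter-Glo readout after 48 hours of compound exposure at 37 degrees C defined viability of HT-1080-NT cells. Activity was normalized to DMSO wells and cell-free media wells; concentration-response curves were fitted and assigned curve classes.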
HT1080 IDH1KD tx = toxicity to HT-1080 IDH1 knockdown cells (counter line); HT-1080 IDH1 knockdown viability, ATP luminescence, 48 h; Potency, µM (highest dose often 46.1 µM), usual class: cytotoxic; hit rate 2% among 360,000; AID 686971
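CellTiter-Glo luminescence after 48 h compound exposure at 37 degrees C of IDH1-knockdown HT-1080 cells in 5% FBS RPMI. %Activity scaled between DMSO wells and cell-free media wells, with curves fitted and assigned curve classes.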
DT40 TDP1 no CPT = qHTS for Inhibitors of human tyrosyl-DNA phosphodiesterase 1 (TDP1): qHTS in cells in absence of CPT | DT40 Tdp1-/- hTDP1 cells, no CPT, ATP luminescence, 48 h | hit rate 15% among 420,000 | Potency, µM (series often up to 46.2 µM), most hits filed as inhibitors; further: nearly all actives have a fitted effect of over 55% in size
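Readout: luminescence from CellTiter-Glo after 30 min in the dark at RT. Cells: DT40 Tdp1-/- with stable hTDP1, 400/well. Exposure: compounds alone, ≥48 hr, 37 °C.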
DT40 TDP1 CPT = DT40-hTDP1 cell growth loss with CPT; chicken DT40 Tdp1-/-;hTDP1 cells + 20 nM CPT, ATP luminescence, 48 h; hit rate 12% among 420,000; Potency, µM (doses to about 46.2 µM), usual class: inhibitors; AID 686979; further: nearly all actives have a fitted effect of over 55% in size
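Chicken DT40 Tdp1-/- cells stably complemented with human TDP1 were seeded at 400 cells/well in medium containing 20 nM camptothecin, exposed to pin-transferred compounds, and grown at 37 °C for at least 48 hr. Viability was read as ATP luminescence.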
IL-1B inflam inh = blocks inflammasome-driven IL-1 beta release | THP-1 LPS/ATP IL-1B secretion, AlphaLISA, 16 h; stronger effect = lower value | activity change, % at 57.5 µM | hit rate 4.7% among 360,000 | AID 743279; in the data active means activity change below about -50%; inconclusive means mostly about -30% to -49%
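THP-1 cells pretreated 1 hr with compounds (up to 57.5 uM final), then stimulated with LPS (250 ng/mL final) plus ATP (1.25 mM final); secreted IL-1B measured by AlphaLISA after 16 hr, decreased signal indicating inhibition.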
Each line names hits and unclear results; the compound was inactive in the other large screens. Rows were chosen to be rich in hits. Some 19% of all compounds tested hit in one or more screens of this group. Unless noted, the call rests on the fitted dose curve; in most records, active means well fitted curve in the direction sought with a large enough effect; inconclusive means small, poorly fitted or top-dose-only effect, or another doubt; inactive means no such curve, though single readings can be large; an effect the other way counts as inactive or inconclusive.

O=C(CC[C@H]1O[C@@H](n2cnc3c(NC(=O)c4ccccc4)ncnc32)[C@H](O)[C@@H]1O)NCc1cccc2ccccc12	none
CCCC(=O)Nc1cc(C(=O)NCc2ccccc2)ccc1S(=O)(=O)c1ccc(Cl)cc1	DT40 TDP1 no CPT 21µM, DT40 TDP1 CPT 21µM (no result: HT1080-NT tox, HT1080 IDH1KD tx, IL-1B inflam inh)
COc1ccc(NC(=O)CN(C)C(=O)C23CC4CC(CC(C4)C2)C3)cc1	DT40 TDP1 no CPT inconclusive
Cc1nc2cnc(OCc3ccccc3)nc2n(C)c1=O	none (no result: HT1080-NT tox, HT1080 IDH1KD tx, IL-1B inflam inh)
CCC(=O)N1CCc2cc(S(=O)(=O)NC(CC(C)C)C(=O)NCc3cccc(OC)c3)ccc21 (stereo not drawn)	none (no result: HT1080-NT tox, HT1080 IDH1KD tx, IL-1B inflam inh)
COc1cc(C(=O)N2CCC(c3nc4ccccc4o3)CC2)cc(OC)c1OC	DT40 TDP1 CPT inconclusive (no result: HT1080-NT tox, HT1080 IDH1KD tx, IL-1B inflam inh)
CC(C)(C)NC(=O)NC(=O)CN1C(=O)NC(C)(c2ccccc2)C1=O (stereo not drawn)	DT40 TDP1 no CPT inconclusive
O=C(CC(c1cccs1)S(=O)(=O)c1ccccc1)c1ccc(F)cc1 (stereo not drawn)	HT1080-NT tox inconclusive
O=C(c1ccccn1)N1CCN(c2ccc(C(F)(F)F)cn2)CC1	DT40 TDP1 no CPT inconclusive
CCOC(=O)c1csc(NC(=O)c2cc(OC)c(OC)c(OC)c2)n1	DT40 TDP1 no CPT inconclusive, DT40 TDP1 CPT inconclusive, IL-1B inflam inh -54
CCOC(=O)CNC(=O)N1C[C@H]2CON(C)[C@H]2C[C@H]1c1ccccc1Br	none
O=C(Nc1ccccc1)NC1CCCCCCC1	DT40 TDP1 no CPT 29µM, DT40 TDP1 CPT inconclusive, IL-1B inflam inh inconclusive
CC(=O)Nc1ccc(NS(=O)(=O)c2ccc(C)cc2)c([N+](=O)[O-])c1	none
COc1cc2c(cc1OC)C(COc1ccccc1OC)N(C(=O)CC(C)C)CC2 (stereo not drawn)	DT40 TDP1 no CPT 18µM, DT40 TDP1 CPT inconclusive (no result: HT1080-NT tox, HT1080 IDH1KD tx, IL-1B inflam inh)
Cc1cc(=O)[nH]c2nnc(SCc3ccc(F)cc3)n12	none (no result: HT1080-NT tox, HT1080 IDH1KD tx, IL-1B inflam inh)
Cc1ccc2c(c1)N(CC(=O)NCC(C)c1ccccc1)C(=O)c1cccnc1O2 (stereo not drawn)	DT40 TDP1 no CPT inconclusive
Cc1nn(-c2ccccc2)nc1C(=O)Nc1ccc2c(c1)OCCO2	IL-1B inflam inh inconclusive
Cc1ccc(C)c(NC(=O)COC(=O)COc2cccc3c2OC(C)(C)C3)c1	none
CC(=O)c1ccc(N2CCN(c3ccnc4cc(Cl)ccc34)CC2)cc1	DT40 TDP1 no CPT 3.66µM, DT40 TDP1 CPT inconclusive
COc1ccccc1CNc1ccc(-c2nc(-c3ccccn3)no2)cc1[N+](=O)[O-]	DT40 TDP1 no CPT inconclusive (no result: HT1080-NT tox, HT1080 IDH1KD tx, IL-1B inflam inh)
COc1cc2c(C(=O)N3CCN(c4ccccc4C)CC3)c(C)oc2cc1Br	DT40 TDP1 no CPT 16.4µM, DT40 TDP1 CPT inconclusive, IL-1B inflam inh -73.3
O=C(Nc1ccc(S(=O)(=O)N2CCOCC2)cc1)c1ccc(CN2CCc3ccccc3C2)cc1	HT1080-NT tox inconclusive, HT1080 IDH1KD tx 21µM, DT40 TDP1 no CPT 0.92µM, DT40 TDP1 CPT 1.2µM, IL-1B inflam inh inconclusive
CC1(C)Cc2c(c(-c3ccco3)nc3sc4c(NCC5CCCO5)ncnc4c23)CO1 (stereo not drawn)	HT1080-NT tox inconclusive, HT1080 IDH1KD tx inconclusive, DT40 TDP1 no CPT 20.6µM, DT40 TDP1 CPT 18.4µM
Cc1onc(-c2ccccc2)c1C(=O)N1CCN(c2ccc([N+](=O)[O-])cc2)CC1	DT40 TDP1 no CPT 20.6µM, DT40 TDP1 CPT inconclusive
Cc1cc(C)n(-c2nc3ccccc3c(=O)n2OCC(=O)N(C)C)n1	none
CN(C)c1ccc(C(=S)N2CCN(Cc3ccccc3)CC2)cc1	DT40 TDP1 no CPT inconclusive, DT40 TDP1 CPT inconclusive
CCN(CC)C(=O)c1cccc(-c2csc(C(NC(C)=O)c3ccc(F)c(F)c3)n2)c1 (stereo not drawn)	DT40 TDP1 no CPT inconclusive, DT40 TDP1 CPT inconclusive
Cc1ccc(-c2nc(CS(=O)CC(=O)NC3CCCC(C)C3C)c(C)o2)cc1 (stereo not drawn)	IL-1B inflam inh -53.6
CC1CN(C(=O)c2ccccc2Oc2ccccc2)CC(C)O1 (stereo not drawn)	DT40 TDP1 no CPT inconclusive
